Out of some 310,000 compounds screened, about 14,000 (4.5%) showed an effect of 50% or more. The effect is printed as a negative number. This is one part of a sample in which strong results are shown more often than they occur.
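Also: peak tail current of the secondary pulse compared with the same well before compound.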

The target in this test is human ether-à-go-go-related gene (hERG) potassium channel (human, UniProt Q12809). In words: primary screen, population patch clamp on CHO cells stably expressing hERG; higher = less effect of the substance.
human ether-à-go-go-related gene (hERG) potassium channel, sequence (Q12809 whole entry, looked up): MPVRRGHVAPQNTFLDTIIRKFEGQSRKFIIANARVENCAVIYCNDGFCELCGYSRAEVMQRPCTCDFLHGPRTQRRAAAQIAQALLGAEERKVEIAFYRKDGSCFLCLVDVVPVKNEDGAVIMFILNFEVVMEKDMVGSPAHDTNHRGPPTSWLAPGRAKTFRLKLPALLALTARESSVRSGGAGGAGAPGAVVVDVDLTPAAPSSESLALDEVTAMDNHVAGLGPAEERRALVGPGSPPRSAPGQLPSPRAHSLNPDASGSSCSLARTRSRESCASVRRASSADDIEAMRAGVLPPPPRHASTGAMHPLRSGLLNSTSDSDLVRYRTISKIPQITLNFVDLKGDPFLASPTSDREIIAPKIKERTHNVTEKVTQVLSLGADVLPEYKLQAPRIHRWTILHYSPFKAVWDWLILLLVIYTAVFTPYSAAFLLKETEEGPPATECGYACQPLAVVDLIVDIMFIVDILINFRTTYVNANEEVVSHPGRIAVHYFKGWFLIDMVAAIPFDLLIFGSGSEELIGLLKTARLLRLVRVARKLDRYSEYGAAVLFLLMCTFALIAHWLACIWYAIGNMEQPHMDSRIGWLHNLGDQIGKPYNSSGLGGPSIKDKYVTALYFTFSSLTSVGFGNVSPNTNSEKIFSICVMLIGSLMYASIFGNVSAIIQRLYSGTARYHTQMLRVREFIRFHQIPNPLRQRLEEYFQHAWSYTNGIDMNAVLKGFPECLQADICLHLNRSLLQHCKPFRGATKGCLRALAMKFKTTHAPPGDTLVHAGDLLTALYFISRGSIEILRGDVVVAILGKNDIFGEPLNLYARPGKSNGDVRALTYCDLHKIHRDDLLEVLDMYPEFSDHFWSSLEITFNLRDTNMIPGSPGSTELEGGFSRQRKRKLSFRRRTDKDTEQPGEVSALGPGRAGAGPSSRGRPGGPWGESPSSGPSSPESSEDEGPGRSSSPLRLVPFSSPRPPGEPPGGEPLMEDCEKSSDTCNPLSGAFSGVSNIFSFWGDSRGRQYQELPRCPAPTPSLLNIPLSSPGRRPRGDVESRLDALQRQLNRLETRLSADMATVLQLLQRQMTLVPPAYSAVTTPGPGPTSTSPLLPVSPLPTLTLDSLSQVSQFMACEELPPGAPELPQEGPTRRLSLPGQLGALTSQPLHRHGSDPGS
As for `CN(C(=O)CSc1nnc(-c2ccccc2)o1)c1c(N)n(Cc2ccccc2)c(=O)[nH]c1=O`, the “hERG current change (%, negative = inhibition) at 10uM” value was 12%.

As for `CCOC(=O)C1CCCN(C2=NC(=O)/C(=C/c3ccc(OC)c(OC)c3)S2)C1` (centres unmarked), the “hERG current change (%, negative = inhibition) at 10uM” value is reported as -22.8%.

In the case of `COc1cc(OC)cc(C(=O)OCC(=O)NCc2ccco2)c1`, the “hERG current change (%, negative = inhibition) at 10uM” value is 2.94%.

For the compound `CCN(c1ccccc1)S(=O)(=O)c1ccc(C(=O)Oc2ccc(C(C)=O)cc2)cc1`, the “hERG current change (%, negative = inhibition) at 10uM” value was 8.41%.

`O=C(Cn1c(-c2ccccc2)noc1=O)Nc1ccc(N2CCCCCC2)cc1`: the “hERG current change (%, negative = inhibition) at 10uM” value was 6.95%.

In the case of `CCC1CCCCN1CCCNC(=O)c1cn(C)c2ccc(S(=O)(=O)N(C)C3CCCCC3)cc2c1=O` (centres unmarked), the “hERG current change (%, negative = inhibition) at 10uM” value is -62.8%.

Turning to `CCCCOc1ccc(C(=O)C(CN2CCOCC2)c2ccccc2)cc1` (centres unmarked), the “hERG current change (%, negative = inhibition) at 10uM” value was -1.42%.

For `Cc1ccc(NC(=O)c2ccc3nc(N4CCOCC4)sc3c2)c(Cl)c1`, the “hERG current change (%, negative = inhibition) at 10uM” value is 6.14%.

For `CCOC(=O)c1[nH]c2ccc(OC)cc2c1NS(=O)(=O)c1ccc(Cl)s1`, the “hERG current change (%, negative = inhibition) at 10uM” value is 12.9%.

As to `COC(=O)c1ccc(NC(=S)N2CCC(C(N)=O)CC2)cc1`, the “hERG current change (%, negative = inhibition) at 10uM” value was 12.2%.

As for `O=C(COc1ccc([N+](=O)[O-])cc1)NCCc1nc2ccccc2[nH]1`, the “hERG current change (%, negative = inhibition) at 10uM” value is on record as -56.7%.

For `N#Cc1cccc(NC(=O)CN2CCN(Cc3ccccc3)CC2)c1`, the “hERG current change (%, negative = inhibition) at 10uM” value is -65.1%.

Regarding `Cc1cc(Cl)ccc1Oc1ncnc2oc(-c3ccccc3)cc12`, the “hERG current change (%, negative = inhibition) at 10uM” value was -0.172%.

With `O=C(O)CCC(=O)NCc1ccc(F)cc1`, the “hERG current change (%, negative = inhibition) at 10uM” value was -7.12%.

For the compound `CCN(CC(=O)NCc1cccs1)S(=O)(=O)c1ccc(F)cc1`, the “hERG current change (%, negative = inhibition) at 10uM” value is listed as -85%.

In the case of `CCCCCCCCNC(=O)c1cccnc1SCC(=O)Nc1ccccc1OC`, the “hERG current change (%, negative = inhibition) at 10uM” value turned out to be 2.4%.

With `CC12CCC(=O)N1c1ccccc1C(=O)N2c1ccccc1` (centres unmarked), the “hERG current change (%, negative = inhibition) at 10uM” value worked out at -9.9%.

Regarding `Cc1ccc(CCNC(=O)C2CCCN(c3ncnc4c3nc3n4CCCCC3)C2)cc1` (centres unmarked), the “hERG current change (%, negative = inhibition) at 10uM” value is given as -28.7%.

For the compound `CO/N=C(\Cn1ncc(N2CCOCC2)c(Br)c1=O)c1ccc(Cl)cc1`, the “hERG current change (%, negative = inhibition) at 10uM” value is given as -19.7%.

As for `Cc1cc([N+](=O)[O-])nn1CC(=O)N(C)C1CCCCC1`, the “hERG current change (%, negative = inhibition) at 10uM” value stood at -18.6%.

For `CN(C)S(=O)(=O)c1ccc(N2CCCC2)c(C(=O)Nc2ccc(N3CCOCC3)cc2)c1`, the “hERG current change (%, negative = inhibition) at 10uM” value was determined as -7.91%.

Turning to `Cc1ccc(-n2c(O)c(C=NCCCn3ccnc3)c(=O)[nH]c2=O)cc1`, the “hERG current change (%, negative = inhibition) at 10uM” value is 19.6%.

As to `O=C(CN1CCN(Cc2ccccc2)CC1)Nc1cccc(C(F)(F)F)c1`, the “hERG current change (%, negative = inhibition) at 10uM” value is -71.6%.

Values taken from paper PMC4336329 (PLoS ONE, 2015).
